Data reported in ChEMBL document CHEMBL4513216, “Probing the Open Global Health Chemical Diversity Library for Multistage-Active Starting Points for Next-Generation Antimalarials” (ACS Infect Dis, 2020).
Screen size: about 69,000 compounds; about 8,600 (12%) showed an effect of 50% or more. What follows is part of a selection rich in strong results, with near analogues and random picks from the rest.

Tested on: Plasmodium berghei
Experiment: Screen against P. berghei liver stage (PbLuc), transformed with Luciferase, at 10uM
Assay type: functional, HepG2
Conditions: tested at 10 uM

Row | SMILES | INHIBITION [%]
1 | CCc1[nH]c2c(CNc3cncc(C(=O)OC)n3)cc(C)cc2c1C | 45
2 | Cn1ncc2c(=O)[nH]c(CN3CCCC3c3ccccc3Cl)nc21 (centres undefined) | -19.6
3 | Cc1cc(C)c(N(CC(O)CNCc2ccccc2)S(C)(=O)=O)c(C)c1 (centres undefined) | 35.1
4 | CC/C=C(\C)CN1CCC(CNC(=O)c2ccc(=O)[nH]c2)CC1 | -24.7
5 | c1cc(CCN2CCN(c3ccc4nncn4n3)CC2)ccn1 | -33.7
6 | Cc1ccc(N2CCC3(CCN(Cc4csc(C)n4)CC3)CC2)nn1 | 58.7
7 | CC(C)(C(=O)NCC(=O)NC1CC1)c1ccccc1F | 19.4
8 | c1cc(CN2CCCN(c3ccc4cc[nH]c4n3)CC2)ccn1 | 54.4
9 | Cc1noc(C)c1CC(=O)NCC(C)N1CCOCC1 (centres undefined) | 46.1
10 | Cc1cc(C(=O)CN(Cc2cccnc2)CC2CCCO2)c(C)[nH]1 (centres undefined) | 10.7
11 | Cc1nn(C)c(C)c1C1CCCN1Cc1cccc(OCC(N)=O)c1 (centres undefined) | 72.9
12 | Cc1ccsc1C(=O)N1CCc2ncnc(NC(C)C)c2CC1 | 19.4
13 | CC1N(CC2CC2)C(=O)COC12CCN(Cc1nccs1)CC2 (centres undefined) | 31.8
14 | CCC(=O)N1CCCC1C(=O)N1CCC(Cc2ccc(F)cc2)CC1 (centres undefined) | 49.4
15 | Cc1cnn(C2CN(CC(=O)NCCc3c[nH]c4ccccc34)C2)c1 | 10
16 | O=C(Cc1cccs1)N1CCc2nnc(COc3cncnc3)n2CC1 | 47.5
17 | COCCC1COC2(CCN(C(=O)c3ccccc3)CC2)C1 (centres undefined) | 40.4
18 | O=C(c1ccc(=O)[nH]n1)N(CCO)Cc1cc(Br)ccc1F | 23.1
19 | N#CCc1ccc(NC(=O)N[C@H](CO)Cc2ccc(O)cc2)cc1 | 11.6
20 | c1nc2c(c(C3CC3)n1)CCN(CC1CCOC1)CC2 (centres undefined) | 13.6
21 | CCN(Cc1ccc2c(c1)OCO2)C(=O)c1cccnc1O | -35.5
22 | CCOc1ccc(Cl)c(C(=O)NCc2ccc(C(=O)NC)cc2)n1 | 14.7

Row | SMILES | INHIBITION [%]
23 | Cc1ncccc1NC(=O)[C@@H]1C[C@@H]2CCN(Cc3cccs3)C[C@H]2O1 | 8.93
24 | CCCc1ccc(CN2CCC3(CCC(=O)N(C)CC3)CC2)o1 | 21.2
25 | COc1cccc(C(=O)N2CCc3nc(C4CCCN4)ncc3C2)c1 (centres undefined) | 59.3
26 | CCc1cnc(CNc2cccc3c2CCN(S(=O)(=O)CC)C3)o1 | 39.6
27 | Fc1ccc(OCCNCCn2cccn2)cc1 | 0.914
28 | O=C([C@@H]1CC[C@@H]2[C@@H](CCN2Cc2cccc(F)c2)O1)N1CCCCO1 | -7.48
29 | CCN(CC(=O)NC(C)C)S(=O)(=O)N1CCCC(C)C1 (centres undefined) | -13.4
30 | O=C([C@H]1COC[C@H]2CN(C3CCOCC3)C[C@H]21)N1CCCO1 | -1.83
31 | Cc1nn(C)c2c(N3CCSCC3)nc(C3CC3)nc12 | 22.6
32 | Cc1ccc(CN2CCC3(CC2)CC(c2cccnc2)CO3)s1 (centres undefined) | 50.1
33 | CCC(O)CN1CCN(C(=O)c2cccn2Cc2cccnc2)CC1 (centres undefined) | 7.12
34 | CC(=O)N1CCCC1c1cc(Nc2nnc(C)s2)nc(C)n1 (centres undefined) | 26.8
35 | O=C1CC2(CCCC2)CC(=O)N1CCn1cnnc1 | -28.9
36 | COCc1nc(N(C)C)ncc1C(=O)OC | 66.5
37 | CC(C)CNC(=O)CNC(=O)NC(C)COc1ccccc1F (centres undefined) | -24.5
38 | Cc1cc(CN2CCCC2c2noc(C3CC3)n2)c2ccccc2n1 (centres undefined) | 64.5
39 | NC(=O)C(NCCc1ccc(Cl)s1)c1ccccc1 (centres undefined) | -35.8
40 | Cc1cccc(NC2CCN(C(=O)Nc3cn[nH]c3)CC2)n1 | 28.8
41 | CN(Cc1noc(C2CC2)n1)C1CCN(Cc2cccc(F)c2F)C1 (centres undefined) | -31.96
42 | Cc1csc(CN2CCC[C@]3(C[C@H](Oc4ccccn4)CO3)C2)n1 | 35.1
43 | CNc1cc(C)nc(NCc2cc(C)cc3c(C)c(C)[nH]c23)n1 | 76.7
44 | O=C(COCc1nc(-c2ccncc2)no1)N1CCCCC1 | -19.7

Row | SMILES | INHIBITION [%]
45 | Cn1cc(CN2C[C@H]3CCC[C@@]3(COc3cccnc3)C2)cn1 | 52.1
46 | O=C(NCC1CC1)C1CCC2(CCN(C(=O)c3ccccn3)CC2)O1 (centres undefined) | -3.44
47 | O=C(NCc1nnc2n1CCC2)c1cccc(Br)c1 | -57.5
48 | Cc1cc(C)c(CNC(=O)N2CCN(c3nccs3)CC2)c(=O)[nH]1 | -5.6
49 | Cn1cccc1C(=O)N1CC[C@@H]2[C@@H]1CC(=O)N2CCN1CCOCC1 | 1.9
50 | O=C1NCc2ccccc2CC12CCN(Cc1ccccc1Cl)CC2 | 36.6
51 | Cc1cccc(CS(=O)(=O)CC(=O)NCCCOC(C)C)c1 | 45
52 | CC(=O)c1cccc(NC(=O)CN2CCCC(C3OCCO3)C2)c1 (centres undefined) | 53.4
53 | CCc1nc(CN(C)CC(=O)N(C)C2CC2)cs1 | 42.6
54 | Cn1cccc1C(=O)N1CCC2(CCCN2S(C)(=O)=O)CC1 | 28.2
55 | CC(=O)N1CCN(CCNS(=O)(=O)c2ccc(F)c(F)c2)CC1 | -35.1
56 | c1ccc(CN2CCN(c3ccc4nncn4n3)CC2)nc1 | 7.67
57 | c1csc(CN2CCCn3cnc(COCC4CC4)c3C2)n1 | 37.8
58 | Cc1nc(C)n(CC2CCCN2Cc2nc(N)c3ccccc3n2)n1 (centres undefined) | 59.7
59 | Cc1noc(C)c1CNC(=O)N1CCC(Cc2cnn(C)c2)C1 (centres undefined) | 20.2
60 | COCC(=O)N1CCN(C(=O)NC(C)C)CC2(CC(=O)N(C)C2)C1 (centres undefined) | 45.2
61 | CN1CCCN(C(=O)c2csc3nc(-c4ccc(Cl)cc4)cn23)CC1 | 43.6
62 | COC(=O)C1C=CCN1C(=O)c1cc(COc2ccccc2)[nH]n1 (centres undefined) | 9.41
63 | CCn1ccnc1CN1CCN(Cc2ccc(C#N)cc2)CC1 | 48.1
64 | CN(C(=O)Cn1nc(-c2ccc(F)cc2)ccc1=O)C1CCS(=O)(=O)C1 (centres undefined) | 13.4
65 | CC(=O)N1C[C@@H](c2ccsc2)[C@@H]2CN(Cc3ccccc3Cl)CC[C@@H]21 | 73.8
66 | Cc1nc2n(n1)CC(NCC(=O)NCCC1=CCCCC1)CC2 (centres undefined) | 40.4

Row | SMILES | INHIBITION [%]
67 | CCc1nnc2n1CCN(C(=O)c1cnc(C3CC3)s1)C2 | 13.9
68 | COc1ccc2[nH]cc(C(=O)N3C[C@@H](O)[C@H](N4CCOCC4)C3)c2c1 | 29.5
69 | COC(=O)C(C)(C)NC(=O)C1CC(=O)N(CC(F)(F)F)C1 (centres undefined) | -28.7
70 | Cn1ccc(C(=O)N2CCCC(Cc3cnc4ccccc4c3)C2)n1 (centres undefined) | -0.371
71 | OC1(CNCCN2CCCc3ccccc32)CCNC1 (centres undefined) | 9.55
72 | O=C(Cc1ccccc1Cl)Nc1cnn(C2CCOC2)c1 (centres undefined) | 51.8
73 | Cn1cc(N2CC3(CCN(Cc4cccnc4)CC3)OCC2=O)cn1 | 22.9
74 | CS(=O)(=O)NCc1nnc2n1CCN(Cc1cccnc1)C2 | 45.1
75 | CC(O)CN1CCN(C(=O)c2cnc(OC(C)C)c(Cl)c2)CC1 (centres undefined) | 40.5
76 | COCC1(Nc2nc(C)nc3c2cnn3C)CCCC1 | 81.6
77 | CC(C)n1ccnc1C1CCN(c2nccc(C(F)(F)F)n2)CC1 | 11.5
78 | CN(CCCc1cnn(C)c1)C(=O)C1CCN(C(=O)C2CCC2)CC1 | 38.7
79 | Cc1noc(CN(C)CC2CCCN(CCc3ccc(Cl)cc3)C2)n1 (centres undefined) | 58.5
80 | C[C@@H](N)C(=O)N1CCC(c2[nH]ncc2-c2ccccc2)CC1 | 36.15
81 | N#Cc1ccccc1CN(CCO)Cc1ccsc1 | 36.4
82 | Cc1nc(N)sc1C(=O)N1CCC(C(O)Cc2ccccc2)CC1 (centres undefined) | 46.7
83 | O=C1CN(Cc2cc(O)c3cccc(F)c3n2)CCN1C1CCCC1 | 37.7
84 | CC[C@@H](C)[C@H](NC(=O)Cn1ccc2c(Cl)cccc21)C(=O)O | -19.7
85 | Cc1c[nH]nc1C1CCN(C(=O)C2CCOCC2)C1 (centres undefined) | 3.48
86 | COC(=O)C1CCN(C(=O)c2cc(Br)ccc2-n2cnnn2)CC1 | 53.8
87 | CC(C)OCCS(=O)(=O)N1CCN(Cc2cccn2C)CC1 | 4.1
88 | COc1cccc(-c2ncc(CN3CC[C@H](CO)[C@@H](O)C3)s2)c1 | 15.7

Row | SMILES | INHIBITION [%]
89 | O=C(c1ccno1)N1CCC2(CC1)C(=O)Nc1ccccc12 | -19.5
90 | CS(=O)(=O)NCCN(CCCO)C1CCc2ccccc21 (centres undefined) | 51.7
91 | CC(C)(C)C(O)CN1CCN(C(=O)COCC2CC2)CC1 (centres undefined) | 10.6
92 | Cn1ncc(N2CCOCC2)c(Cl)c1=O | 8.77
93 | O=c1ccc(-c2ccccc2F)nn1CN1CCCCCC1 | -22.9
94 | O=C(N[C@@H]1CN(c2ncccn2)C[C@@H]2CCCO[C@@H]21)c1cnccn1 | 20.2
95 | COc1ccc(CN2CCc3nnc(COCCN(C)C)n3CC2)cc1 | 22.4
96 | CN(CCN1CCOCC1)S(=O)(=O)CC1CCCC1 | 38.7
97 | Cc1noc(CN2CCC(Cc3ccc(F)cc3)CC2)n1 | 57.2
98 | Cc1noc(CN(C)C(=O)c2n[nH]c(N)c2-c2ccccc2)n1 | 1.98
99 | CC(=O)N1CCC2(CCN(Cc3ccccn3)C2=O)C1 (centres undefined) | -20.1
100 | Cc1ccc(C(=O)N(C2CC2)C2CC(=O)NC2=O)cc1F (centres undefined) | 50.3
101 | Cn1c(C2CCCN2C(=O)c2cn(CCN)nn2)nc2ccccc21 (centres undefined) | 28
102 | COc1ccccc1CNC(=O)N1CCCC(CO)C1 (centres undefined) | -10.7
103 | Cc1ccc(C2CN(C(=O)c3ccn(C)c(=O)c3)CCO2)nc1 (centres undefined) | 44.8
104 | CN1CC(C)(C)CN(C(=O)CCc2ccccc2)CC1=O | 24.5
105 | c1cnc(N2CCCC(c3cncc(-n4ccnc4)n3)C2)nc1 (centres undefined) | 15.9
106 | CN1CCN(C2COC3(CCN(CC4CC4)CC3)C2)CC1 (centres undefined) | -30.1
107 | COC[C@@]12CCO[C@@H]1CCN(Cc1ccc(C)s1)C2 | 55.7
108 | c1ccc(C2CN(CCc3ccncc3)CCO2)cc1 (centres undefined) | 6.12
109 | COc1ncc(C2(O)CCN(Cc3c(F)cccc3F)CC2)c(OC)n1 | 53
